# In the library only some 11% were active in any assay of this set; here they are far more common.
# IMPase inh – cell-permeable inhibitors of inositol monophosphatase (IMPase); inhibition (IP1 accumulation), % at 46.1 µM; P97697; CHO-M1 cells, IP1 accumulation, HTRF TR-FRET ratio; 120,000 tested, under 10 active; active = well fitted curve in the direction sought with a large enough effect in the signal ratio, not every such curve was filed as active; inconclusive = small, poorly fitted or top-dose-only effect, or a change in a side signal; inactive = no such curve, though single readings can be large or run the other way; the % refers to the signal ratio;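 note: cells stimulated with carbachol in lithium chloride buffer; higher means more IMPase inhibition seen as more IP1 and lower FRET ratio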
# Target sequence (P97697 whole entry, looked up): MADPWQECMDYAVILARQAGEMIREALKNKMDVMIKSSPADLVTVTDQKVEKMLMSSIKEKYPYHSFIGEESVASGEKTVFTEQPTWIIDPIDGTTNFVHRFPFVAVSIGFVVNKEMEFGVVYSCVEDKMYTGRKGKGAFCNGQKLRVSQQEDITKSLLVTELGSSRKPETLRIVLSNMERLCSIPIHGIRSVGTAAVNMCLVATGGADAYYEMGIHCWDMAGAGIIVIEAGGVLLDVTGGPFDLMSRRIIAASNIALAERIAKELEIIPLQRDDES
#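 CHO-M1 cells (CHO stably expressing M1 receptor), compound up to 46 uM final, stimulated with carbachol (50 uM as added) in buffer with 50mM LiCl, pH 7.4, 30 min at 37C. Cytosolic IP1 read by TR-FRET; AC50 from Hill fits.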
# HPGD inh – blocks human HPGD enzyme activity; P15428; purified HPGD, NADH fluorescence kinetic, PGE2 substrate; Potency, µM, usual class: inhibitors; 4.3% of 150,000 active; AID 894
# Target sequence (P15428 whole entry, looked up): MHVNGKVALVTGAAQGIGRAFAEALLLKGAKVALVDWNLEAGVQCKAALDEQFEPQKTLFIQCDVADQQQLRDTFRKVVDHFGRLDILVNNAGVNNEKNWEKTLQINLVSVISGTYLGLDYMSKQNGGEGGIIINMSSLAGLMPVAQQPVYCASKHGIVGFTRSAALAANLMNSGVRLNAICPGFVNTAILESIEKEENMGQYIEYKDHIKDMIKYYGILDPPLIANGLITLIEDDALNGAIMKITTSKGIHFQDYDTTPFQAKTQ
#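 NADH formation kinetics: reaction with 30 uM PGE2 and 1 mM NAD+ (final), 20 nM enzyme, Tris-HCl pH 8 with Tween 20, after 15 min compound preincubation at room temperature. Fluorescence change, last versus first of five reads.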
# PNC assembly inh – blocks assembly of the perinucleolar compartment; 3.1% of 140,000 active; activity change (PNC), negative = inhibition, % at 10 µM; PC3M PTB-GFP, PNC prevalence imaging, 16 h; hits give low values; AID 2417;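 active = readout at or below -70, meaning at least 70% loss of cells showing the perinucleolar compartment, a nuclear body marking cancer cells; inconclusive = readout between -30 and a set limit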
#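 Read-out is percentage of cells bearing a perinucleolar compartment, from automated 20x imaging of fixed, Hoechst-stained PC3M PTB-GFP cells. Cells were seeded 4 h, then exposed 16 h to compound (23 nl of library stock) in duplicate plates.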
# ALDH1A1 block – inhibitors of human aldehyde dehydrogenase 1A1. Potency, µM (series often up to 75.3 µM), usual class: inhibitors. Purified ALDH1A1, NADH fluorescence, propionaldehyde substrate. P00352. 7.3% of 220,000 active
# IMPase Li inh – IMPase inhibition in cells with lithium potentiation. Potency, µM (titrated, usually from 59.4 µM), most hits filed as inhibitors. CHO-M1 cells, IP1 TR-FRET (IP-One), carbachol + lithium. AID 1457. 0.35% of 210,000 active; active = well fitted inhibition curve with a large enough effect; inconclusive = small, poorly fitted or top-dose-only effect; inactive = no such curve, though single readings can be large or run the other way;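 note: IP1 builds up when IMPase is blocked and the TR-FRET signal falls; nearly all actives have a fitted effect of over 50% in size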
#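 Readout is a homogeneous TR-FRET IP1 immunoassay (Ex 320, Em 665 and 620), where raised cytosolic IP1 lowers signal. Cells were CHO-M1 treated 30 min at 37C with test compounds plus a little lithium; AC50 values came from Hill-equation fitting.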
# A number is an active result; . = inactive; ? = inconclusive; / = no result shown; [ ] = another dose, or the depositor's remark. Unless noted, calls come from the whole dose curve; as a rule, active = well fitted inhibition curve with a large enough effect (not every such curve was filed as active); inconclusive = small, poorly fitted or top-dose-only effect, or another doubt; inactive = no such curve, though single readings can be large or run the other way.
SMILES,IMPase inh,HPGD inh,PNC assembly inh,ALDH1A1 block,IMPase Li inh
COc1ccc(-c2cnnc(CCCn3ccnc3-c3ccccc3)n2)cc1,/,/,/,.[13.5 µM],/
Cc1nn(C(C)(C)C)c(N)c1-c1ccccc1,/,28µM,.,.,.
Cc1ccc(S(=O)(=O)Cn2nnnc2C(C(C)C)N2CCc3ccccc3C2)cc1 (centres undefined),.,.,?,10µM,.
CCc1c(O)cc(=O)n(-c2ccccc2)c1-c1ccccc1,/,.,.,.,.
O=C(NC(=S)N1CCN(c2ccc(Cl)cc2[N+](=O)[O-])CC1)c1ccco1,/,?,-81,.,.
c1ccc(CC2CCN(c3nnnn3-c3ccccc3)CC2)cc1,.,.,.,8.9µM,.
O=C(CSc1cn(Cc2ccccc2)c2ccccc12)NCc1ccc(F)cc1,/,.,.,7.94µM,.
CC(C)N1CCN(Cc2ccsc2)CC1CCO (centres undefined),/,/,/,.,.
O=C(c1cccc(F)c1)N1CCC2(CC1)CCN(c1ncccn1)CC2,/,.,/,.,.
CCOC(=O)CSC1=NC(=O)CS1,.,14µM,?,32µM,.
CCc1c(O)cc2n(c1=O)-c1ccc(Cl)cc1C2(C)C,.[0.369 µM],.,.,28µM,.
CCOc1cccc(C2c3c(oc4ccccc4c3=O)C(=O)N2c2nc(C)c(C(=O)OC)s2)c1 (centres undefined),.,/,/,/,/
COc1ccccc1OCCNC(=O)c1cc(SC)ccc1Cl,/,.,-113.0,.,.
COc1ccc(-n2nc3c(c2NC(=O)C24CC5CC(CC(C5)C2)C4)CS(=O)C3)cc1 (centres undefined),.,.,.,2.8µM,.
C/C(N)=C(/C#N)C(=O)COC(=O)c1ccccc1Oc1ccccc1,/,/,/,.,.
COc1ccccc1NC(CC(=O)c1ccccc1)C(=O)OCC(=O)c1ccc(F)cc1 (centres undefined),.,.,.,13µM,.
CCOC(=O)CSc1nc2c(c(=O)[nH]c(=O)n2C)n1CCCc1ccccc1,.,.,-108,.,.
c1ccc(CCc2nn3c(Cn4nnc5ccccc54)nnc3s2)cc1,.,10µM,.,3.5µM,.
O=C(CCCSc1nc2ccccc2s1)NCc1ccc2c(c1)OCO2,.,.,?,3.5µM,.
O=C1CS/C(=C/C(=O)c2ccccc2)N1,.,20µM,?,.,.
Cc1cc(SCC(=O)NC(=O)NCc2ccco2)nc2c(C)cccc12,.,.,?,22.4µM,.
N#CC(C#N)=C1C=CC=CN1/C(=C\c1ccco1)C(=O)c1ccc(Cl)cc1,.,20µM,?,.,.
CCO[C@@H]1OC(C(=O)N2CCOCC2)=C[C@H](c2ccccc2)[C@H]1CCCO,/,/,/,?,.
CCn1c(SCC(=O)Nc2sc3c(c2C#N)CCCC3)nnc1-c1ccncc1,?,.,.,18µM,.
Cc1ccc(C)n1-n1cnc2scc(-c3cccs3)c2c1=O,.,.,.,?,.
SMILES,IMPase inh,HPGD inh,PNC assembly inh,ALDH1A1 block,IMPase Li inh
CC1(C)Cc2nc3oc4c(=O)n(CC(=O)Nc5ccccc5)cnc4c3cc2CO1,.,.,.,?,.
CN1CCN(NC(=S)Nc2ccccc2)CC1,/,/,/,.,.
CC1=C(C(=O)Nc2cccnc2)C(c2ccncc2)n2nnnc2N1 (centres undefined),.,.,.,.,.
C=CCS/C(N)=N\N=C\c1cc(Br)cc([N+](=O)[O-])c1O,/,/,/,7.1µM,/
CC(C)(C)NC(=O)CSCc1ccc(Br)cc1,/,/,/,.,.
CCc1ccc(CNc2ccc(N3CCN(C(C)=O)CC3)cc2)cc1,.,.,?,22µM,.
O=C1CCCC2=C1C1(CCCCC1)N=C(Nc1nc3ccccc3s1)N2,.,?,.,.,.
CCn1nc(C)c(NC(=O)/C=C/c2cnn(C)c2)c1C,.,.,.,.,.
Cc1nn(C)c(C)c1NC(=O)c1ccnn1C,.,.,.,18µM,.
COc1cc(CCNC(C)=O)c(C(=O)/C=C/c2cccc(OC)c2OC)cc1OC,/,.,/,.,.
COc1ccc(O[C@H]2C=C[C@@H](c3ccccc3)O[C@H]2COC(=O)NCc2cccc3ccccc23)cc1,/,/,/,.[13.5 µM],/
O=C(c1cnn2c(C(F)F)cc(-c3ccccc3)nc12)N1CCc2ccccc2C1,/,/,/,.,.
Cc1ccc(C(=O)NC(=S)NNC(=O)c2ccccc2[N+](=O)[O-])cc1,.,40µM,.,22µM,.
CC(C)OCCCNC(=O)c1ccc2c(=O)n(Cc3ccc4c(c3)OCO4)c(=S)[nH]c2c1,/,/,/,.,.
CCc1ccc(N2CC(C(=O)OCC(=O)NC3CCS(=O)(=O)C3)CC2=O)cc1 (centres undefined),.,.,-100.0,.,.
COc1ccc(-c2nn(-c3ccccc3)cc2/C=N/NC(N)=S)cc1OC,/,.,-112,.,.
C=CC1=C2C=C(C3CC3)N(c3ccc(OC)cc3)C=C2C(=O)C(C)(OC(=O)c2ccco2)C1=O (centres undefined),/,.,/,.[13.5 µM],.
O=C(NCCN1CCOCC1)c1ccc2c(c1)N(Cc1c(F)cccc1Cl)C(=O)c1ccccc1S2,/,/,/,.,.
O=C(NC(=S)Nc1cccc2cccnc12)c1ccccc1,.,.,.,?,.
COc1ccc(NC(=S)N(Cc2ccc(Cl)cc2)Cc2ccc(C(=O)O)cc2)cc1Cl,/,/,/,20µM,.
C/C(=N\OC(=O)c1c(-c2c(F)cccc2Cl)noc1C)c1nccs1,/,/,/,?,.
Cc1ccc(C)c(N2CCN(c3nnnn3-c3ccccc3)CC2)c1,.,.,.,.,.
CC(C)CSc1ncnc2c1oc1nc3c(cc12)COC(C)(C)C3,.,.,?,?,.
CCN(CC)c1ccc(/C=C2/C(=O)ON=C2C)cc1,.,.,.,1.5µM,.
O=C(CSCc1ccccc1)N1CCN(C(=O)c2ccco2)CC1,.,.,-100,?,.
SMILES,IMPase inh,HPGD inh,PNC assembly inh,ALDH1A1 block,IMPase Li inh
Cc1ccc(OCCCC(=O)Nc2ccc(Br)cc2)cc1,.,.,.,.,.
c1ccc(OCc2nn3c(-c4cccnc4)nnc3s2)cc1,.,?,.,.,.
COc1ccc(/C=N/NC(=O)c2ccc(CSc3nc(C)cc(C)n3)cc2)c(OC)c1OC,/,35µM,.,?,.
Cc1cc(-c2ccccc2)c2c(=O)[nH][nH]c2n1,/,.,.,.,.
COC(=O)c1c(NC(=O)c2ccccc2)sc(Cc2ccccc2)c1C,.,?,.,?,.
CCOc1cccc(/C=N/NS(=O)(=O)c2ccc(C)c([N+](=O)[O-])c2)c1O,/,/,/,3.98µM,.
COc1ccc(-c2c(C)nn(-c3ccccc3)c2N)cc1,.,20µM,.,.,.
CCC[C@@H]1O[C@@H]2C[C@@H]3[C@H]4CCC5=CC(=O)C=C[C@@]5(C)[C@H]4[C@H](O)C[C@@]3(C)[C@@]2(C(=O)CO)O1,.,.,/,.,.

# Bioassay records: PubChem, National Center for Advancing Translational Sciences (NCATS)
